In ChEMBL document CHEMBL4808148, “HDAC6 screening dataset using tau-based substrate in an enzymatic assay yields selective inhibitors and activators” (2021) one finds inhibition data, which are given here for 31 compounds.

Screen size: about 5,600 compounds; about 390 (7%) showed an effect of 50% or more. The sample as a whole holds a higher share of strong results than the screen did.

For test [1], the target named is T1, Protein deacetylase HDAC6 (Homo sapiens) (UniProt Q9UBN7).
T1 sequence (whole entry): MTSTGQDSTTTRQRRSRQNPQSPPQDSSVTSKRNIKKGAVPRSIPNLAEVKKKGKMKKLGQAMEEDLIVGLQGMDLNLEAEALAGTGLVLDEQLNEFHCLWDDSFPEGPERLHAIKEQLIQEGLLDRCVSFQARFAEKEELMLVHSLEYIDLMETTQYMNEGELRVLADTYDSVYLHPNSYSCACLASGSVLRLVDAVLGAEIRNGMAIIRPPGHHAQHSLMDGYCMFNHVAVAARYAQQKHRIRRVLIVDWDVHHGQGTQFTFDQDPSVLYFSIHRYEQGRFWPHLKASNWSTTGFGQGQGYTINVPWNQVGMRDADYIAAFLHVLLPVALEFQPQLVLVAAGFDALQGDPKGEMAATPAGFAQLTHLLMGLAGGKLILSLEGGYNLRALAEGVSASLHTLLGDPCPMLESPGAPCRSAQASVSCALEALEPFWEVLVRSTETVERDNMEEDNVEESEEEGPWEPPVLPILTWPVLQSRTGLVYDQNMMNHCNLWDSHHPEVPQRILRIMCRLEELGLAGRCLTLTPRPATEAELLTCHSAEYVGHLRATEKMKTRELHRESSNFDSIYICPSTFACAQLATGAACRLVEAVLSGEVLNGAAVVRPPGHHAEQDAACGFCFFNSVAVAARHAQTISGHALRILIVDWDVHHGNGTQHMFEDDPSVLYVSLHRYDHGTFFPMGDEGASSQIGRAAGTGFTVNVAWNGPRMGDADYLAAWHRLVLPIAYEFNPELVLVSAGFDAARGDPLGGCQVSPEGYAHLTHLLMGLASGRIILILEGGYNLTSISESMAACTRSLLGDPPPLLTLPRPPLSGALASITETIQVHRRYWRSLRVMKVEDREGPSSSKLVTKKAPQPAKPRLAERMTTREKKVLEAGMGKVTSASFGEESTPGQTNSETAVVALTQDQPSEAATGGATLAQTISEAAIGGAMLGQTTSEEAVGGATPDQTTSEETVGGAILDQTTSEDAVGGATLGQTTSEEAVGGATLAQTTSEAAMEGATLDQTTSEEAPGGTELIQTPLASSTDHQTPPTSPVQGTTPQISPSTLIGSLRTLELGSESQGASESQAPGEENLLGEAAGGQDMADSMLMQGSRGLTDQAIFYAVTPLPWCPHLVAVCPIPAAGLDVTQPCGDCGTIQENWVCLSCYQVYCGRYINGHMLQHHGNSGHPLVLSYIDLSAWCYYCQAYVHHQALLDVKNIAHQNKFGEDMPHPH
The note with it: at 10 µM.

Test [2] deals with Protein deacetylase HDAC6 (Homo sapiens) (UniProt Q9UBN7). The note with it: at 10 µM. The source holds these as a separate data set.

Take `C[C@]12C=CC(=O)C=C1CC[C@@H]1[C@@H]2[C@@H](O)C[C@@]2(C)[C@H]1CC[C@]2(O)C(=O)CO`: the inhibition in test [1] stood at 1.72%. On to `CC(C)=CCC[C@](C)(O)[C@H]1CC[C@]2(C)[C@@H]1[C@H](O)C[C@@H]1[C@@]3(C)CC[C@H](O[C@@H]4O[C@H](CO)[C@@H](O)[C@H](O)[C@H]4O[C@@H]4O[C@H](CO)[C@@H](O)[C@H](O)[C@H]4O)C(C)(C)[C@@H]3CC[C@]12C`, for which, in test [1], the inhibition is 11.5%. With `CSc1ccc2c(c1)N(CCC1CCCCN1C)c1ccccc1S2` (stereo unspecified), in test [1], the inhibition was found to be 21.9%. `N=C(N)NN=C1C=CC(=NNC(N)=S)C=C1`: the inhibition in test [1] came out at 8.3%. Regarding `Fc1ccc(Cn2c(NC3CCNCC3)nc3ccccc32)cc1`, the inhibition in test [1] is 6.44%. Regarding `O=C1OC(OC(=O)c2cccnc2Nc2cccc(C(F)(F)F)c2)c2ccccc21` (stereo unspecified), the inhibition in test [1] turned out to be 4.26%.

On to `CNC(=O)c1ccc(C)c(-n2c(C)cc(OCc3ccc(F)cc3F)c(Br)c2=O)c1`, for which, in test [1], the inhibition was determined as 72.6%. In the case of `Clc1ccccc1CNC[C@H]1CC[C@H](CNCc2ccccc2Cl)CC1`, the inhibition in test [1] is 9.4%. As to `CCCc1c(OCCCCc2nnn[nH]2)ccc(C(C)=O)c1O`, the inhibition in test [1] worked out at 4.66%. Turning to `N=C(Nc1ccc(I)cc1)NC1C2CC3CC(C2)CC1C3` (stereo unspecified), in test [1], the inhibition is 1.97%. Regarding `CN1CCc2c(c3ccccc3n2Cc2ccc(C(=O)NO)cc2)C1`, the inhibition in test [1] stood at 101%. For `Cc1ccc2c(c1)C(=O)[C@]1(O)CCN(c3ccccc3)C1=N2`, the inhibition in test [1] is -8.19%. With `CN1CCN(c2ccc(-c3cccc(CN4CCOCC4)c3)cc2NC(=O)c2c[nH]c(=O)cc2C(F)(F)F)CC1`, the inhibition in test [1] was 19.4%. For `Nc1nc(NCCc2ccc(O)cc2)nc2nc(-c3ccco3)nn12`, in test [1], the inhibition amounted to 67.5%.

On to `CCCn1c(=O)[nH]c(=O)c2nc[nH]c21`, for which the inhibition in test [1] was 9.19%. Turning to `CCCCc1nc2cc(/C=C/C(=O)NO)ccc2n1CCN(CC)CC`, in test [1], the inhibition stood at 102%. On the same count and under the same terms, under `CCn1c2ccccc2c2cc(CNC)ccc21` stands -7.52%.

VERTEPORFIN, CHEMBL5314346: in test [2], the inhibition is 22.2%. Turning to `CCCC(=O)Nc1cccc(NC(=O)c2ccccc2Br)c1`, in test [1], the inhibition is 21%. Regarding `CN1C(CSCC(F)(F)F)Nc2cc(Cl)c(S(N)(=O)=O)cc2S1(=O)=O` (stereo unspecified), the inhibition in test [1] was determined as 11.5%. Consider `NC(=O)c1ccc2[nH]ccc2c1`, for which the inhibition in test [1] is 11.2%. Regarding `O=C(O)c1cc2ccccc2s1`, the inhibition in test [1] is 36%. Regarding `O=C(CCCCCCC(=O)Nc1cccnc1)NO`, the inhibition in test [1] stood at 100%. For `O=c1[nH]cnc2nc[nH]c12`, the inhibition in test [1] turned out to be 57.8%. For the compound `CC12CCC(C(=O)N(CCCCN3CCN(c4ccccn4)CC3)C1=O)C2(C)C` (stereo unspecified), the inhibition in test [1] was 4.93%.

As to `COc1ccc(C(=O)Nc2sc3c(c2C(N)=O)CCCC3)cc1OC`, the inhibition in test [1] came to 31.6%.

For the compound `N#Cc1cc2c(OCC(O)CN3CCN(C(c4ccccc4)c4ccccc4)CC3)cccc2[nH]1` (racemic), the inhibition in test [1] worked out at 3.02%.

As for `O=C(c1ccc(/C=C/c2n[nH]c3ccccc23)cc1)N1CCNCC1`, the inhibition in test [1] is 94.8%.

Turning to `O=C(/C=C/c1c(C(=O)O)[nH]c2cc(Cl)cc(Cl)c12)Nc1ccccc1`, the inhibition in test [1] was found to be 27.4%. Still for that read-out and setting: under `Cc1cc(OCCN2CCOCC2)nn1-c1ccc2ccccc2c1` stands 10.2%.

Regarding `COc1cc(N2CCC(N(C)C)CC2)ccc1Nc1ncc(Cl)c(Nc2ccccc2P(C)(C)=O)n1`, the inhibition in test [1] is 3.02%.

As usually defined, the inhibition is the change of the read-out against control, counted positive when it falls.
